Source: PubChem BioAssay AID1159580 (chemical genetic matrix, 2015)
About 2,000 (36%) of roughly 5,500 compounds were called active. About 18% were inconclusive and are not listed. Rule as the data show it: active = normalized growth mostly below about 0.91 (no sharp cut-off); inconclusive = no clear call, values can overlap the other calls; inactive = mostly above about 0.92. The list shows a part of the results.

Experiment: chemical genetic growth profiling, strain panel (AID 1159580);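 also: tested at 20 µM; growth read once vehicle control cultures reached saturation at 30 °C; 1 = growth at the plate median or of vehicle wells; lower values mean less growth of the strain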
Conditions: growth OD

Measured: normalized growth

CCCCC1C(=O)N(c2ccccc2)N(c2ccc(O)cc2)C1=O (stereo not given)
inactive: S. cerevisiae deletion strains, locus YJR075W, strain HOC1, hits give low values 0.998 | S. cerevisiae deletion strains, locus YKL009W, strain mrt4, hits give low values 1.01 | S. cerevisiae deletion strains, locus YKL068W, hits give low values 0.987 | S. cerevisiae deletion strains, locus YKL085W, strain MDH1 (second series), hits give low values 0.993 | S. cerevisiae deletion strains, locus YKL085W, strain MDH1, hits give low values 0.993 | S. cerevisiae deletion strains, locus YKL160W, strain elf1, hits give low values 1.03 | S. cerevisiae deletion strains, locus YKL190W, strain CNB1, hits give low values 1 | S. cerevisiae deletion strains, locus YKR001C, strain vps1, hits give low values 0.927 | S. cerevisiae deletion strains, locus YKR026C, strain gcn3, hits give low values 1.01 | S. cerevisiae deletion strains, locus YKR091W, strain srl3, hits give low values 0.996 | S. cerevisiae deletion strains, locus YLL001W, strain dnm1, hits give low values 1.02 | S. cerevisiae deletion strains, locus YLL026W, hits give low values 1 | S. cerevisiae deletion strains, locus YLL041C, strain sdh2, hits give low values 1 | S. cerevisiae deletion strains, locus YLR027C, strain aat2, hits give low values 0.994 | S. cerevisiae deletion strains, locus YLR039C, strain RIC1, hits give low values 0.963 | S. cerevisiae deletion strains, locus YLR058C, strain SHM2, hits give low values 0.976 | S. cerevisiae deletion strains, locus YLR102C, strain apc9, hits give low values 0.996 | S. cerevisiae deletion strains, locus YLR113W, strain HOG1, hits give low values 0.948 | S. cerevisiae deletion strains, locus YLR221C, strain rsa3, hits give low values 1.02 | S. cerevisiae deletion strains, locus YLR258W, strain gsy2, hits give low values 0.998 | S. cerevisiae deletion strains, locus YLR262C, strain YPT6 (second series), hits give low values 0.956 | S. cerevisiae deletion strains, locus YLR262C, strain YPT6, hits give low values 0.903 | S. cerevisiae deletion strains, locus YLR268W, strain sec22, hits give low values 1.04 | S. cerevisiae deletion strains, locus YLR320W, strain mms22, hits give low values 1.04 | S. cerevisiae deletion strains, locus YLR330W, strain CHS5, hits give low values 0.996 | S. cerevisiae deletion strains, locus YLR342W, strain FKS1 (second series), hits give low values 0.99 | S. cerevisiae deletion strains, locus YLR342W, strain FKS1, hits give low values 1.01 | S. cerevisiae deletion strains, locus YLR357W, strain rsc2, hits give low values 1.01 | S. cerevisiae deletion strains, locus YLR370C, strain arc18, hits give low values 1 | S. cerevisiae deletion strains, locus YLR371W, strain rom2, hits give low values 0.971 | S. cerevisiae deletion strains, locus YLR384C, strain iki3, hits give low values 0.997 | S. cerevisiae deletion strains, locus YLR418C, strain cdc73, hits give low values 1 | S. cerevisiae deletion strains, locus YML016C, strain PPZ1, hits give low values 0.991 | S. cerevisiae deletion strains, locus YML032C, strain rad52, hits give low values 0.996 | S. cerevisiae deletion strains, locus YML120C, strain ndi1, hits give low values 1.01 | S. cerevisiae deletion strains, locus YML124C, strain tub3, hits give low values 0.99 | S. cerevisiae deletion strains, locus YMR058W, strain fet3, hits give low values 1 | S. cerevisiae deletion strains, locus YMR078C, strain ctf18, hits give low values 0.986 | S. cerevisiae deletion strains, locus YMR125W, strain sto1, hits give low values 1 | S. cerevisiae deletion strains, locus YMR129W, hits give low values 1.01 | S. cerevisiae deletion strains, locus YMR205C, strain PFK2, hits give low values 1.02 | S. cerevisiae deletion strains, locus YMR223W, strain ubp8, hits give low values 0.968 | S. cerevisiae deletion strains, locus YMR231W, strain pep5, hits give low values 1 | S. cerevisiae deletion strains, locus YMR307W, strain GAS1, hits give low values 0.952 | S. cerevisiae deletion strains, locus YNL067W, strain RPL9B, hits give low values 0.999 | S. cerevisiae deletion strains, locus YNL071W, strain lat1, hits give low values 0.997 | S. cerevisiae deletion strains, locus YNL153C, strain GIM3, hits give low values 0.984 | S. cerevisiae deletion strains, locus YNL183C, strain NPR1, hits give low values 0.954 | S. cerevisiae deletion strains, locus YNL209W, strain ssb2, hits give low values 1 | S. cerevisiae deletion strains, locus YNL233W, strain BNI4, hits give low values 0.989 | S. cerevisiae deletion strains, locus YNL248C, strain rpa49, hits give low values 1.03 | S. cerevisiae deletion strains, locus YNL250W, strain rad50, hits give low values 0.985 | S. cerevisiae deletion strains, locus YNL271C, strain bni1, hits give low values 1 | S. cerevisiae deletion strains, locus YNL298W, strain CLA4, hits give low values 0.987 | S. cerevisiae deletion strains, locus YNL307C, strain MCK1, hits give low values 0.987 | S. cerevisiae deletion strains, locus YNL322C, strain KRE1 (second series), hits give low values 1.02 | S. cerevisiae deletion strains, locus YNL322C, strain KRE1, hits give low values 0.993 | S. cerevisiae deletion strains, locus YNR049C, strain mso1, hits give low values 1.01 | S. cerevisiae deletion strains, locus YNR052C, strain pop2, hits give low values 0.996 | S. cerevisiae deletion strains, locus YOL006C, strain TOP1, hits give low values 0.982 | S. cerevisiae deletion strains, locus YOL012C, strain htz1 0.972 | S. cerevisiae deletion strains, locus YOL147C, strain pex11, hits give low values 0.998 | S. cerevisiae deletion strains, locus YOR001W, strain rrp6, hits give low values 0.989 | S. cerevisiae deletion strains, locus YOR061W, strain CKA2, hits give low values 0.959 | S. cerevisiae deletion strains, locus YOR069W, strain VPS5, hits give low values 1 | S. cerevisiae deletion strains, locus YOR070C, strain gyp1, hits give low values 1.02 | S. cerevisiae deletion strains, locus YOR080W, strain dia2, hits give low values 0.993 | S. cerevisiae deletion strains, locus YOR083W, strain WHI5, hits give low values 1.04 | S. cerevisiae deletion strains, locus YOR106W, strain vam3, hits give low values 1.02 | S. cerevisiae deletion strains, locus YOR136W, strain idh2, hits give low values 0.983 | S. cerevisiae deletion strains, locus YOR144C, strain elg1, hits give low values 0.985 | S. cerevisiae deletion strains, locus YOR184W, strain ser1, hits give low values 0.983 | S. cerevisiae deletion strains, locus YOR231W, strain MKK1, hits give low values 0.987 | S. cerevisiae deletion strains, locus YOR265W, strain rbl2, hits give low values 0.996 | S. cerevisiae deletion strains, locus YOR270C, strain vph1, hits give low values 1.03 | S. cerevisiae deletion strains, locus YOR290C, strain snf2, hits give low values 1.02 | S. cerevisiae deletion strains, locus YOR316C, strain cot1, hits give low values 0.989 | S. cerevisiae deletion strains, locus YPL051W, strain arl3, hits give low values 1.01 | S. cerevisiae deletion strains, locus YPL055C, strain LGE1, hits give low values 0.938 | S. cerevisiae deletion strains, locus YPL078C, strain atp4, hits give low values 1.02 | S. cerevisiae deletion strains, locus YPL106C, strain sse1, hits give low values 1.02 | S. cerevisiae deletion strains, locus YPL240C, strain hsp82, hits give low values 1.01 | S. cerevisiae deletion strains, locus YPL241C, strain CIN2, hits give low values 0.99 | S. cerevisiae deletion strains, locus YPL256C, strain CLN2, hits give low values 0.953 | S. cerevisiae deletion strains, locus YPR119W, strain clb2, hits give low values 0.982 | S. cerevisiae deletion strains, locus YPR141C, strain kar3, hits give low values 0.972 | S. cerevisiae deletion strains, locus YPR163C, strain tif3, hits give low values 0.986 | S. cerevisiae deletion strains, locus YPR167C, strain met16, hits give low values 0.987 | S. cerevisiae deletion strains, strain wtn01, hits give low values 1 | S. cerevisiae strains, strain wild type, hits give low values 1
